Source: PubChem BioAssay AID1159580 (chemical genetic matrix, 2015)
In all, about 5,500 compounds went through this assay and about 2,000 (36%) were called active. Another 18% or so got no clear call; they are omitted. No stated cut-off is given here; in the data, active means normalized growth mostly below about 0.91 (no sharp cut-off); inconclusive means no clear call, values can overlap the other calls; inactive means mostly above about 0.92. The list shows a part of the results.

Test: chemical genetic growth profiling, strain panel (AID 1159580);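 further: tested at 20 µM; growth read once vehicle control cultures reached saturation at 30 °C; 1 = growth at the plate median or of vehicle wells; lower values mean less growth of the strain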
Conditions: S. cerevisiae deletion strains, growth OD

Measured: normalized growth

COCC1=C(C(=O)OC(C)OC(=O)OC(C)C)N2C(=O)[C@@H](NC(=O)/C(=N\OC)c3csc(N)n3)[C@H]2SC1 (stereo not given in full)
inactive: locus YAL021C, strain ccr4, hits give low values 0.98 | locus YAL026C, strain drs2, hits give low values 0.967 | locus YAL030W, strain snc1, hits give low values 0.982 | locus YBL061C, strain skt5, hits give low values 0.968 | locus YBR009C, strain hhf1, hits give low values 0.96 | locus YBR023C, strain chs3, hits give low values 0.982 | locus YBR171W, strain sec66, hits give low values 0.968 | locus YBR231C, strain swc5, hits give low values 0.967 | locus YBR279W, strain paf1, hits give low values 0.98 | locus YCL011C, strain gbp2, hits give low values 0.973 | locus YCL016C, strain dcc1, hits give low values 0.982 | locus YCL061C, strain MRC1, hits give low values 0.981 | locus YCL069W, strain vba3, hits give low values 0.976 | locus YCR088W, strain abp1, hits give low values 0.97 | locus YDL005C, strain med2, hits give low values 0.966 | locus YDL040C, strain nat1, hits give low values 0.977 | locus YDR001C, strain nth1, hits give low values 0.97 | locus YDR069C, strain doa4, hits give low values 0.971 | locus YDR137W, strain rgp1, hits give low values 0.93 | locus YDR159W, strain sac3, hits give low values 0.95 | locus YDR195W, strain ref2 0.927 | locus YDR297W, strain sur2, hits give low values 0.979 | locus YDR334W, strain swr1, hits give low values 0.976 | locus YDR335W, strain msn5, hits give low values 0.987 | locus YDR392W, strain spt3, hits give low values 0.919 | locus YEL003W, strain gim4, hits give low values 0.984 | locus YEL037C, strain rad23, hits give low values 0.969 | locus YEL061C, strain CIN8 (second series), hits give low values 0.971 | locus YER015W, strain faa2, hits give low values 0.98 | locus YER016W, strain bim1, hits give low values 0.98 | locus YER111C, strain swi4, hits give low values 0.972 | locus YER155C, strain BEM2 (second series), hits give low values 0.972 | locus YFR010W, strain ubp6, hits give low values 0.964 | locus YGL167C, strain pmr1, hits give low values 0.967 | locus YGL173C, strain kem1, hits give low values 0.968 | locus YGL227W, strain vid30, hits give low values 0.96 | locus YGL240W, strain doc1, hits give low values 0.981 | locus YGL253W, strain hxk2, hits give low values 0.986 | locus YHR013C, strain ard1, hits give low values 0.976 | locus YHR027C, strain rpn1, hits give low values 0.985 | locus YHR030C, strain SLT2, hits give low values 0.968 | locus YHR079C, strain IRE1, hits give low values 0.999 | locus YHR142W, strain chs7, hits give low values 0.982 | locus YJL092W, strain hpr5, hits give low values 0.972 | locus YJL095W, strain BCK1 (second series), hits give low values 0.989 | locus YJL095W, strain BCK1, hits give low values 0.977 | locus YJL115W, strain asf1, hits give low values 0.966 | locus YJL129C, strain trk1, hits give low values 0.974 | locus YJL154C, strain vps35, hits give low values 0.976 | locus YJL164C, strain tpk1, hits give low values 0.998 | locus YJL166W, strain qcr8, hits give low values 0.998 | locus YJL187C, strain SWE1, hits give low values 0.982 | locus YJR066W, strain TOR1, hits give low values 0.927 | locus YKL160W, strain elf1, hits give low values 0.994 | locus YKR026C, strain gcn3, hits give low values 0.962 | locus YKR091W, strain srl3, hits give low values 0.981 | locus YLL001W, strain dnm1, hits give low values 0.976 | locus YLL026W, hits give low values 0.971 | locus YLL041C, strain sdh2, hits give low values 0.992 | locus YLR027C, strain aat2, hits give low values 0.979 | locus YLR113W, strain HOG1, hits give low values 0.943 | locus YLR221C, strain rsa3, hits give low values 0.997 | locus YLR258W, strain gsy2, hits give low values 0.978 | locus YLR262C, strain YPT6 (second series), hits give low values 0.987 | locus YLR320W, strain mms22, hits give low values 0.983 | locus YLR342W, strain FKS1, hits give low values 0.973 | locus YLR357W, strain rsc2, hits give low values 0.929 | locus YLR370C, strain arc18, hits give low values 0.956 | locus YLR384C, strain iki3, hits give low values 0.976 | locus YML120C, strain ndi1, hits give low values 0.967 | locus YMR058W, strain fet3, hits give low values 0.981 | locus YMR125W, strain sto1, hits give low values 0.926 | locus YMR129W, hits give low values 0.97 | locus YMR205C, strain PFK2, hits give low values 0.937 | locus YMR231W, strain pep5, hits give low values 0.967 | locus YNL071W, strain lat1, hits give low values 0.986 | locus YNL183C, strain NPR1, hits give low values 0.945 | locus YNL209W, strain ssb2, hits give low values 0.986 | locus YNL248C, strain rpa49, hits give low values 0.99 | locus YNL322C, strain KRE1 (second series), hits give low values 0.982 | locus YNR049C, strain mso1, hits give low values 0.98 | locus YOR001W, strain rrp6, hits give low values 0.978 | locus YOR070C, strain gyp1, hits give low values 0.976 | locus YOR080W, strain dia2, hits give low values 0.967 | locus YOR083W, strain WHI5, hits give low values 0.993 | locus YOR106W, strain vam3, hits give low values 0.983 | locus YOR231W, strain MKK1, hits give low values 0.973 | locus YOR265W, strain rbl2, hits give low values 0.982 | locus YOR270C, strain vph1, hits give low values 0.951 | locus YOR290C, strain snf2, hits give low values 0.962 | locus YPL051W, strain arl3, hits give low values 0.994 | locus YPL078C, strain atp4, hits give low values 0.986 | locus YPL106C, strain sse1, hits give low values 0.982 | locus YPL240C, strain hsp82, hits give low values 0.99 | locus YPL256C, strain CLN2, hits give low values 0.974
